Holding throughout (assay): DAPPL (digital affinity profiling via proximity ligation, sequencing); 10 mM Tris-HCl pH 7.5, 50 mM NaCl, 1 mM DTT, 4% glycerol, room temperature, 30 min; GST-TFs on glutathione beads, 16-mer random dsDNA library, 0.1% formaldehyde crosslink after washing; high values mean tight binding
One experiment addresses T1, FLI1 (Homo sapiens, UniProt Q01543 1-452).
T1 sequence: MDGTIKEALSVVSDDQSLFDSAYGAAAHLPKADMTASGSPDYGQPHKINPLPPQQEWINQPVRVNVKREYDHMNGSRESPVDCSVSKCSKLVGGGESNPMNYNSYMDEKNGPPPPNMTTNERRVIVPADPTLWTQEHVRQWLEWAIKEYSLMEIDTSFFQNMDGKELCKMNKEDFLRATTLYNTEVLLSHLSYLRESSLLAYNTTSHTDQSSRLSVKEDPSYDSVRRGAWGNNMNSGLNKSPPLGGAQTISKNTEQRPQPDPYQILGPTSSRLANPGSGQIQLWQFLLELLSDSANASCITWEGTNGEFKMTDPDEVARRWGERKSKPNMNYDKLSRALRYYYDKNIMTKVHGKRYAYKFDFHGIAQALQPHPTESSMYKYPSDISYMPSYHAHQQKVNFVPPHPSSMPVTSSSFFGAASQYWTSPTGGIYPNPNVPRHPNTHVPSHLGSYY
Conditions: protein: recombinant; tags: N-terminal GST; dsDNA, one strand shown. The method in brief:
(§1)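 In yeast, human transcription factors were expressed with a GST fusion, then pulled down on glutathione beads and given DNA barcodes. Pooled with a tag-only sample, they were exposed to 200 nmole of a 16-mer random double-stranded DNA library (Tris/NaCl/DTT/glycerol buffer, room temperature, 30 min), washed, crosslinked with 0.1% formaldehyde, proximity-ligated using BsaI/T4 ligase for 1 h at 37 °C, PCR-amplified and read on an Illumina NextSeq500. Each hexamer's frequency of reads for a factor, divided by the matching frequency for the tag-only sample, gives the binding signal.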

The next experiment addresses T2, ELK1 (Homo sapiens, UniProt P19419 1-428).
T2 sequence: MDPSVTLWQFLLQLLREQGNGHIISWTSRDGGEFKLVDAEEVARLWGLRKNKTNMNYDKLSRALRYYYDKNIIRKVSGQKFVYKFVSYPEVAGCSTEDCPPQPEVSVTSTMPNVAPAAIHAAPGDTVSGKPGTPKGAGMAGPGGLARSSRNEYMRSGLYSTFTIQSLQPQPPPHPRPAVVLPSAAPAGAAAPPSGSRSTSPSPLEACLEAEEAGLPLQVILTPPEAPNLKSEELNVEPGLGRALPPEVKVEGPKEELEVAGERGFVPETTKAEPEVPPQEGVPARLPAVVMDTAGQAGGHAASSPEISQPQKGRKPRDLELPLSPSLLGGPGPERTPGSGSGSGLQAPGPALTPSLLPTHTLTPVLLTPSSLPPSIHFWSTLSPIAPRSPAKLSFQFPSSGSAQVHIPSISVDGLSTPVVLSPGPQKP
The conditions noted are these: protein: recombinant; tags: N-terminal GST; dsDNA, one strand shown. The method in brief:
as §1

The target of the next experiment is T3, GABPA (Homo sapiens, UniProt Q06546 1-454).
T3 sequence: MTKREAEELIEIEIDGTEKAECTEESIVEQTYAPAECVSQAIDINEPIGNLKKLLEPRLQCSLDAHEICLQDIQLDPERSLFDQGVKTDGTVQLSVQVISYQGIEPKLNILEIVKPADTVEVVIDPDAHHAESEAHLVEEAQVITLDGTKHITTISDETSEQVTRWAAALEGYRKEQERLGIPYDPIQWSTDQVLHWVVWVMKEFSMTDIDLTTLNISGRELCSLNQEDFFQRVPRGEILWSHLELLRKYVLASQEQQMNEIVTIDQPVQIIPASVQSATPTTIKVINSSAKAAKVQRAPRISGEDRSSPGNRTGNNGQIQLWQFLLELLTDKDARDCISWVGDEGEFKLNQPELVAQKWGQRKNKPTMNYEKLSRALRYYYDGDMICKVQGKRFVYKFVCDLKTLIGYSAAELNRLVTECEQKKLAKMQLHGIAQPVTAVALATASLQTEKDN
Conditions: protein: recombinant; tags: N-terminal GST; dsDNA, one strand shown. The method in brief: as §1

Another experiment deals with T4, ERG (Homo sapiens, UniProt P11308 1-479).
T4 sequence: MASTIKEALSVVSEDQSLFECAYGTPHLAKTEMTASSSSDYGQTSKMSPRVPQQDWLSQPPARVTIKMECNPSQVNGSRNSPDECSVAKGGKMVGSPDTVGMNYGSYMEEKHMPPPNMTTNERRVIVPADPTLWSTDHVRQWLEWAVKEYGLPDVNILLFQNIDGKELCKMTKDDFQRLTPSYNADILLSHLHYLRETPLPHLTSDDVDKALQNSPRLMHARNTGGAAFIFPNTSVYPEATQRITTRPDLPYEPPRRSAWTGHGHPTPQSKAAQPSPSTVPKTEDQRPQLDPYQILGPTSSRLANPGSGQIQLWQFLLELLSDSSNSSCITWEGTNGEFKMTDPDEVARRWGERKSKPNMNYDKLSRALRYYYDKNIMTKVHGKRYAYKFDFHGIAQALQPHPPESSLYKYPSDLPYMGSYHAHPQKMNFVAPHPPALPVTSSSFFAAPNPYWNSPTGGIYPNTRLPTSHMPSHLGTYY
Conditions: protein: recombinant; tags: N-terminal GST; dsDNA, one strand shown. An outline of the steps: as §1

Another experiment deals with ELF1 (Homo sapiens, UniProt P32519 1-619). Conditions: protein: recombinant; tags: N-terminal GST; dsDNA, one strand shown. An outline of the steps: as §1
Sequence of ELF1 (P32519 whole entry): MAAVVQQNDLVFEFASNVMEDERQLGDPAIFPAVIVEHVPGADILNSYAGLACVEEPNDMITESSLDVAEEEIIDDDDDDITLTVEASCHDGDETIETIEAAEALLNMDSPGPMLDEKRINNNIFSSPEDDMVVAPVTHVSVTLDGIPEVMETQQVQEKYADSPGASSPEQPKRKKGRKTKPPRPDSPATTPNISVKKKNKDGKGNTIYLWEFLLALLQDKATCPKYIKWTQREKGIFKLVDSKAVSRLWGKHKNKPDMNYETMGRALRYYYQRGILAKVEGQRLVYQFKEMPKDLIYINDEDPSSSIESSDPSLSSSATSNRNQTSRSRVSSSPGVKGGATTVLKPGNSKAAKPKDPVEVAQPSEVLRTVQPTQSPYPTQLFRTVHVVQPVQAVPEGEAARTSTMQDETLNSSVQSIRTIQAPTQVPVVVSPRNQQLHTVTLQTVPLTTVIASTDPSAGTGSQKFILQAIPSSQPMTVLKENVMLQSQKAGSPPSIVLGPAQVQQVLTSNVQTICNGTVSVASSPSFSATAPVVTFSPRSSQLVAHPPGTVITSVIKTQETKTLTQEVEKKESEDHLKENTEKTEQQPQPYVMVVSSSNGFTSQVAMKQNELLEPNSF
The next experiment has as its target T5, EHF (Homo sapiens, UniProt Q9NZC4 1-300).
T5 sequence: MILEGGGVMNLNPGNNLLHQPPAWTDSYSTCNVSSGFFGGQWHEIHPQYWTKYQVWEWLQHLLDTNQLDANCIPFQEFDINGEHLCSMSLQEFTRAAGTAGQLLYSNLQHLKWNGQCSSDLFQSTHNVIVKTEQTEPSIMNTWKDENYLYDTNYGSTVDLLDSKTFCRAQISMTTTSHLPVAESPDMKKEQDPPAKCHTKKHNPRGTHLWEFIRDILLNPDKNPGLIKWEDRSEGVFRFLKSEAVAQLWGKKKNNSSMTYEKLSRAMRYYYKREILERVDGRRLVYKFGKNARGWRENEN
Conditions: protein: recombinant; tags: N-terminal GST; dsDNA, one strand shown. The method in brief:
as §1

In another experiment the target is SPI1 (Homo sapiens, UniProt P17947 1-270). The conditions noted are these: protein: recombinant; tags: N-terminal GST; dsDNA, one strand shown. The method in brief: as §1
The target of the next experiment is SPIB (Homo sapiens, UniProt Q01892 1-262). The conditions noted are these: protein: recombinant; tags: N-terminal GST; dsDNA, one strand shown. An outline of the steps: as §1
Sequence of SPIB (Q01892 whole entry): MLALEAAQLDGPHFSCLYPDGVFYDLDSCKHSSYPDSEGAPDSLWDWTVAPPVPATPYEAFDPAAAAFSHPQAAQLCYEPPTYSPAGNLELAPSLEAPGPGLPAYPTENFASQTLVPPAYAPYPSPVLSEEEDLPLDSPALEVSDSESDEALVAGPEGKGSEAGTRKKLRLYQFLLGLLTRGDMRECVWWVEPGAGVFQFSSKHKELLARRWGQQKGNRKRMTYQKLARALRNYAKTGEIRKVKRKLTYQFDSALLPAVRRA
The target in a further experiment is T6, ELK3 (Homo sapiens, UniProt P41970 1-407).
T6 sequence: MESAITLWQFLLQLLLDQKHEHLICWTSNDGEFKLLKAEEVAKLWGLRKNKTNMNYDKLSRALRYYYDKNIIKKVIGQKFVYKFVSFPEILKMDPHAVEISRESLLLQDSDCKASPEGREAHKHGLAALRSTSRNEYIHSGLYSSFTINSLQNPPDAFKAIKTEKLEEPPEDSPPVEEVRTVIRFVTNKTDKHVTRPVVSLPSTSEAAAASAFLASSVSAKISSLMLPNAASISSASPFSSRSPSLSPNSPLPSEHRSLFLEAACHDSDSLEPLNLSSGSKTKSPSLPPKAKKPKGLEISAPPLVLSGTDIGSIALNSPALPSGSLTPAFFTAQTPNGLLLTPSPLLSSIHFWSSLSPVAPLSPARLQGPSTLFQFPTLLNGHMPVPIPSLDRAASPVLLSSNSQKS
Conditions: protein: recombinant; tags: N-terminal GST; dsDNA, one strand shown. The method in brief:
as §1

Another experiment addresses T7, FEV (Homo sapiens, UniProt Q99581 1-238).
T7 sequence: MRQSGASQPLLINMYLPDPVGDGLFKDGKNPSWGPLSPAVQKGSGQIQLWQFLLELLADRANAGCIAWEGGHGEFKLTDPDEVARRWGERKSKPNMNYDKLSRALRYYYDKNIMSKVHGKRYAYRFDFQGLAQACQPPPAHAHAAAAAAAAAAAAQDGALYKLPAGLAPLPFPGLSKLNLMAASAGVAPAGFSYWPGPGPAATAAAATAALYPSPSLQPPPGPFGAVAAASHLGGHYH
Conditions: protein: recombinant; tags: N-terminal GST; dsDNA, one strand shown. An outline of the steps: as §1

A further experiment addresses ETV5 (Homo sapiens, UniProt P41161 1-510). Conditions: protein: recombinant; tags: N-terminal GST; dsDNA, one strand shown. The method in brief: as §1
Another experiment addresses HSF1 (Homo sapiens, UniProt Q00613 1-529). Conditions: protein: recombinant; tags: N-terminal GST; chain copies: 3; dsDNA, one strand shown. An outline of the steps:
as §1

For another experiment, the target named is T8, SPIC (Homo sapiens, UniProt Q8N5J4 1-248).
T8 sequence: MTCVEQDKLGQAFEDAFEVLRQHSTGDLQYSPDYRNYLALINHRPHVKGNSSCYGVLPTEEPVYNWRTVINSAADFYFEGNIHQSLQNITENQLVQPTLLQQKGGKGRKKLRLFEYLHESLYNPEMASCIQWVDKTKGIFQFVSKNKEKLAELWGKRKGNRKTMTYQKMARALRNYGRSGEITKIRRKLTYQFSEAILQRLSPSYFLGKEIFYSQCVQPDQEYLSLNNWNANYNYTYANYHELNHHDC
The conditions noted are these: protein: recombinant; tags: N-terminal GST; dsDNA, one strand shown. An outline of the steps: as §1

The next experiment has as its target ELF4 (Homo sapiens, UniProt Q99607 1-663). Conditions: protein: recombinant; tags: N-terminal GST; dsDNA, one strand shown. An outline of the steps: as §1
Another experiment has as its target T9, ELK4 (Homo sapiens, UniProt P28324-2 1-405).
T9 sequence: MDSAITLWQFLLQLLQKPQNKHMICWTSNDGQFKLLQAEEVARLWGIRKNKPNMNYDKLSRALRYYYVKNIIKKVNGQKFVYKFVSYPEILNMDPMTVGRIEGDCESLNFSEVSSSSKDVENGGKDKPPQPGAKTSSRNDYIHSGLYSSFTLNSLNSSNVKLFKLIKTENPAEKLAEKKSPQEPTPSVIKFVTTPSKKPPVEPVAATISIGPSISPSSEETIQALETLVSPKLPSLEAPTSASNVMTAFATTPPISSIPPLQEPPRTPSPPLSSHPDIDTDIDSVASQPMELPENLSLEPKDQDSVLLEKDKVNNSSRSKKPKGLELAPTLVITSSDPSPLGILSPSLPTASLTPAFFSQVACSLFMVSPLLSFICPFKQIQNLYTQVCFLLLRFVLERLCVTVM
The conditions noted are these: protein: recombinant; tags: N-terminal GST; dsDNA, one strand shown. An outline of the steps:
as §1

The next experiment deals with T10, ETV2 (Homo sapiens, UniProt O00321 1-342).
T10 sequence: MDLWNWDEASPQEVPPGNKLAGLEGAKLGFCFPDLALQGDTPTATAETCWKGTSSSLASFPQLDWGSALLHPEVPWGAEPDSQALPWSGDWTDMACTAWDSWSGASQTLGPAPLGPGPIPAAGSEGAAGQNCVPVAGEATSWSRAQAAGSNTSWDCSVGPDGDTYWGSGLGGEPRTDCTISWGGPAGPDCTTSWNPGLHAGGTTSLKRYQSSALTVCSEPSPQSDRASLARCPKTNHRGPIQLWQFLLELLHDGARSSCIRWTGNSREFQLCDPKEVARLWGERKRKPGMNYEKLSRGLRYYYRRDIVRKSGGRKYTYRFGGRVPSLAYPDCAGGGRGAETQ
Conditions: protein: recombinant; tags: N-terminal GST; dsDNA, one strand shown. The method in brief: as §1

The target of a further experiment is T11, ELF3 (Homo sapiens, UniProt P78545 1-371).
T11 sequence: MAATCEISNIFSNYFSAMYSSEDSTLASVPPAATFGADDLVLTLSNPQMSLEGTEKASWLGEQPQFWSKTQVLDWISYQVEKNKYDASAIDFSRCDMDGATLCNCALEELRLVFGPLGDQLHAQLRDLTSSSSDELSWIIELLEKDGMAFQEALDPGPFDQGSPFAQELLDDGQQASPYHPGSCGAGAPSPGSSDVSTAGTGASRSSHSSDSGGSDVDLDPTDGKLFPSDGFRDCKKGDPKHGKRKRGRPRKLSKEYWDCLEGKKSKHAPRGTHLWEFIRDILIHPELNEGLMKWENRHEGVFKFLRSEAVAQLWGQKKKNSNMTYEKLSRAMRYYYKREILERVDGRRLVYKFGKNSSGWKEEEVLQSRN
Conditions: protein: recombinant; tags: N-terminal GST; dsDNA, one strand shown. An outline of the steps:
as §1

The target in the next experiment is CRX (Homo sapiens, UniProt O43186 1-299). Conditions: protein: recombinant; tags: N-terminal GST; dsDNA, one strand shown. The method in brief: as §1
Sequence of CRX (O43186 whole entry): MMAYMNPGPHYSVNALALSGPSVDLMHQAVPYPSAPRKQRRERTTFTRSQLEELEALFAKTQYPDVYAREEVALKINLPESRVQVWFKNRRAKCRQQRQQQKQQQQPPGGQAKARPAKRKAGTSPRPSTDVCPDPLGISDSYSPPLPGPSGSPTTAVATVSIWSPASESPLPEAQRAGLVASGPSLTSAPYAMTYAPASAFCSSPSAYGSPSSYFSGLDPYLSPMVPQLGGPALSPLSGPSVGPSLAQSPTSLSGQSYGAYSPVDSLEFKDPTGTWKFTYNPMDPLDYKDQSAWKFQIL
The next experiment deals with ETV1 (Homo sapiens, UniProt P50549 1-477). The conditions noted are these: protein: recombinant; tags: N-terminal GST; dsDNA, one strand shown. The method in brief:
as §1

Sequence of ELF4 (Q99607 whole entry): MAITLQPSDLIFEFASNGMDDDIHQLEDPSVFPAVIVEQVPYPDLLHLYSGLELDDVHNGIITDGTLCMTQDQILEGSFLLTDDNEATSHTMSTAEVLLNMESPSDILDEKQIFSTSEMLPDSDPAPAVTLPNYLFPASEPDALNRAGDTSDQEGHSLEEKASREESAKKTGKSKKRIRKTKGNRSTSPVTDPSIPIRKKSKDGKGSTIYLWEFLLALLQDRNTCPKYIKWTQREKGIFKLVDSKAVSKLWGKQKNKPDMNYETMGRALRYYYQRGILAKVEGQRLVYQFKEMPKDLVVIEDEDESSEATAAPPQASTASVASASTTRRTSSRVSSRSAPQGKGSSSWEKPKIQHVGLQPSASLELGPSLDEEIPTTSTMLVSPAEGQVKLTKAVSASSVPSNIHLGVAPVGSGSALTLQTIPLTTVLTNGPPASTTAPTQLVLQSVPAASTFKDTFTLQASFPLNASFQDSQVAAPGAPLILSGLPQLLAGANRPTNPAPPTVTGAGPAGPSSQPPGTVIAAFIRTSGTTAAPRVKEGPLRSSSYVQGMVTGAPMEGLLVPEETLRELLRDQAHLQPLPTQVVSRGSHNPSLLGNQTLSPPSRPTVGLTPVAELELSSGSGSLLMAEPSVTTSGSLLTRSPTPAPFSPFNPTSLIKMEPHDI
Sequence of ETV1 (P50549 whole entry): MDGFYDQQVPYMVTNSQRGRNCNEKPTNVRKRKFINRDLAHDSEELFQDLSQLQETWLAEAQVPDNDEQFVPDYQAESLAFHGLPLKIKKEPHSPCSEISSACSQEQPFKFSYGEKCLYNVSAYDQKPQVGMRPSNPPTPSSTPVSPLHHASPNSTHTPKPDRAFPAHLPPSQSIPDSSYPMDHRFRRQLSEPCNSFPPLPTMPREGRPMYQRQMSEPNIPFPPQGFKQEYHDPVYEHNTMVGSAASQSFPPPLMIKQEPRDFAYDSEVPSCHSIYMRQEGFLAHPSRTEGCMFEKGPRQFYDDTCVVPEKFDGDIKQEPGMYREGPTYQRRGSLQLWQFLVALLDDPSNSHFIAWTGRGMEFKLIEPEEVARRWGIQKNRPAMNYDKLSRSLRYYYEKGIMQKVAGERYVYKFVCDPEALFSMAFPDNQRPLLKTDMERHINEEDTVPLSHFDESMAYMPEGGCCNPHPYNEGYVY
Sequence of ETV5 (P41161 whole entry): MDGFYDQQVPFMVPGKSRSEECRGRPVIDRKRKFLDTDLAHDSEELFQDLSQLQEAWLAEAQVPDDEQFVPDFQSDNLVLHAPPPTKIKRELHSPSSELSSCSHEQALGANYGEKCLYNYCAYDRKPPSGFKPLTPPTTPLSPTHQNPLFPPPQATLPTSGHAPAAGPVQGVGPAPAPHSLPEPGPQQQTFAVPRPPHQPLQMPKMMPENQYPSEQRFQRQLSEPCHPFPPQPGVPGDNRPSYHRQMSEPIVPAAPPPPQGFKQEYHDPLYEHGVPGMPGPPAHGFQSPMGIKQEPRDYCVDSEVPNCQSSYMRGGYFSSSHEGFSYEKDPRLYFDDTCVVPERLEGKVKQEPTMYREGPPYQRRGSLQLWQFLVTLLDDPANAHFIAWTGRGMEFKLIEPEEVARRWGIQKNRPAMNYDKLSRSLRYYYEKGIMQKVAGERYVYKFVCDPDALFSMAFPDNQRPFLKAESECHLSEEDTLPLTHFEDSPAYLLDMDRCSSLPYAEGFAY
Sequence of HSF1 (Q00613 whole entry): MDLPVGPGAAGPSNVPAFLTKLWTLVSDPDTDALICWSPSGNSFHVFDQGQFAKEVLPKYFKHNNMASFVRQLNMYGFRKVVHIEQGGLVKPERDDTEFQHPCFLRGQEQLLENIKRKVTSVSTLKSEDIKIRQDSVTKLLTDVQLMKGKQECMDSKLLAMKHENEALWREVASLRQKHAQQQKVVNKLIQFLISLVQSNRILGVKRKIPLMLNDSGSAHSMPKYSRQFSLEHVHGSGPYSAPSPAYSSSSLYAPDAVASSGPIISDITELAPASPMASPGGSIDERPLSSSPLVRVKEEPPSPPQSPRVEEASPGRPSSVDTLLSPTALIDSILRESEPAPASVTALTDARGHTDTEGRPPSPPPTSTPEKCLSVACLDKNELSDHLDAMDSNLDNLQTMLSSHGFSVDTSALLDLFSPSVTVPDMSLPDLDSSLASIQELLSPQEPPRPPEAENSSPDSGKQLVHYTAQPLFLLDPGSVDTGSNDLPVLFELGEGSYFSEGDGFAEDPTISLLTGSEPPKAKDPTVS

Consider TTGCTA, for which the binding signal with FLI1 was 1.38 fold enrichment (6-mer frequency, TF over GST control); with ELK1 it was 1.27 fold enrichment (6-mer frequency, TF over GST control); in the experiment with GABPA it was 1.27 fold enrichment (6-mer frequency, TF over GST control); with ERG it was 1.26 fold enrichment (6-mer frequency, TF over GST control); with ELF1, 1.3 fold enrichment (6-mer frequency, TF over GST control); with EHF, 1.33 fold enrichment (6-mer frequency, TF over GST control). The binding signal was 1.31 fold enrichment (6-mer frequency, TF over GST control) with SPI1; 1.37 fold enrichment (6-mer frequency, TF over GST control) in the experiment with SPIB; 1.33 fold enrichment (6-mer frequency, TF over GST control) in the experiment with ELK3; 1.24 fold enrichment (6-mer frequency, TF over GST control) with FEV; 1.3 fold enrichment (6-mer frequency, TF over GST control) with ETV5; 1.48 fold enrichment (6-mer frequency, TF over GST control) with HSF1. Further, the binding signal with SPIC is 1.4 fold enrichment (6-mer frequency, TF over GST control); with ELF4, 1.29 fold enrichment (6-mer frequency, TF over GST control); with ELK4, 1.46 fold enrichment (6-mer frequency, TF over GST control); with ETV2, 1.35 fold enrichment (6-mer frequency, TF over GST control); with ELF3 it was 1.31 fold enrichment (6-mer frequency, TF over GST control); with CRX it was 1.5 fold enrichment (6-mer frequency, TF over GST control). Also, the binding signal in the experiment with ETV1 is 1.37 fold enrichment (6-mer frequency, TF over GST control).
